Data as given in PubChem BioAssay AID1558 (National Center for Advancing Translational Sciences (NCATS), 2009).
Where “and” joins values, the source holds several entries; their conditions need not be identical. Equal values may be shown once. Records with an inconclusive call do not appear. Entries that show only a call come without a potency. Calls of active or inactive are those of the source. The call rests on the fitted dose curve; in most records, active means well fitted inhibition curve with a large enough effect; inconclusive means small, poorly fitted or top-dose-only effect; inactive means flat fitted curve, though single readings scatter.

Target: Microtubule-associated protein tau (Homo sapiens) (UniProt P10636)
Assay: Confirmation Concentration-Response Assay for Inhibitors of Tau Fibril Formation, Thioflavin T Binding
Details: recombinant tau K18 P301L (four-repeat tau fragment) heparin fibrillization, ThT fluorescence; series mostly up to 100 µM
From the text: NIH Molecular Libraries Probe Production Network [MLPCN] NIH Chemical Genomics Center [NCGC] MLPCN Grant: X01 MH083262-01 Assay Provider: Carlo Ballatore, University of Pennsylvania NCGC Assay Overview: The microtubule-associated protein tau is an abundant protein in the axons of neurons that stabilizes microtubules. With its ability to modulate microtubule dynamics, tau contributes directly or indirectly, to key structural and regulatory cellular functions. Particularly important is the influence tau exerts on axonal transport, which allows signaling molecules, trophic factors and other essential cellular constituents to travel along the axons. Under pathological conditions, tau becomes sequestered into insoluble aggregates called neurofibrillary tangles. This phenomenon is believed to have pathological consequences by promoting axonal transport deficits that ultimately lead to synaptic dysfunction and neuronal loss. To identify inhibitors of tau aggregation, a heparin-induced tau fibril formation assay was used that employed a recombinantly expressed fragment of tau, K18 (Q242-E372), bearing a P301L mutation (Gustke et al. 1994; Hong et al. 1998). This assay monitors tau fibrillization by Thioflavin T (ThT) fluorescence. Gustke, N., B. Trinczek, et al. (1994). "Domains of tau protein and interactions with microtubules." Biochemistry 33(32): 9511-22. Hong, M., V. Zhukareva, et al. (1998). "Mutation-specific functional impairments in distinct tau isoforms of hereditary FTDP-17." Science 282(5395): 1914-7. Li, W. and V. M. Lee (2006). "Characterization of two VQIXXK motifs for tau fibrillization in vitro." Biochemistry 45(51): 15692-701. von Bergen, M., S. Barghorn, et al. (2001). "Mutations of tau protein in frontotemporal dementia promote aggregation of paired helical filaments by enhancing local beta-structure." J Biol Chem 276(51): 48165-74.
For screening, 2 uL/well human K18 P301L (15 uM unlabeled and 0.24 uM Alexa 594-labeled tau, final concentrations) in reagent buffer (100 mM sodium acetate pH 7) was dispensed into black solid 1536-well plates (Grenier) using a solenoid-based dispenser. Following transfer of 23 nL compound or DMSO vehicle by a pin tool, 2 uL/well heparin (20 uM final concentration) in reagent buffer was added and the plate centrifuged 15 s at 1000 RPM. Plates were incubated 6 hr at 37 C and then 1 uL/well ThT (30 uM final concentration) was added. After a 1 hr ambient incubation, the plates were read by an Envision (Perkin Elmer) to monitor ThT fluorescence (450/8 nm excitation and 510/23 nm emission). Keywords: NIH Roadmap, MLPCN, MLI, MLSMR, NCGC, qHTS, tau, tauopathies, Alzheimer's disease, fibril, neurodegeneration, aggregation

Sequence of Microtubule-associated protein tau (Homo sapiens) (P10636 561-689 P618L limits assumed): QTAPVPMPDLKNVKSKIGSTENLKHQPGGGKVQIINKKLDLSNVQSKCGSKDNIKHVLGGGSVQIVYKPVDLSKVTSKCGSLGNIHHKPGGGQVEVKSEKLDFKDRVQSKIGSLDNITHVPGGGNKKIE

Row | SMILES | Potency
1 | CCN(c1ccccc1)S(=O)(=O)c1nnc(NC(=O)C(C)(C)C)s1 | inactive
2 | NCCc1ccc(O)c(O)c1 | inactive
3 | CC(=O)Nc1sc(C)c2cnn(-c3ccccc3)c(=O)c12 | inactive
4 | COC(=O)c1c(NC(=O)CCCOc2ccc(C)cc2)sc2c1C(C(=O)OC)CC2 (stereo not given) | 3.55 µM (active)
5 | COc1ccc(OC)c(NC(=O)c2c(NCc3cccs3)sc3c2CCCC3)c1 | inactive
6 | COc1ccc(-n2nc(C(=O)O)c3csc(N)c3c2=O)cc1 | 1 µM (active)
7 | O=C(Cc1ccccc1)Nc1sc2c(c1C(=O)Nc1ccc(Br)cc1)CCCC2 | inactive
8 | COc1ccc2[nH]c(=O)c(CNc3ccccc3OC)cc2c1 | 25.1 µM (active)
9 | CCOC(=O)c1nn(-c2ccccc2)c(=O)c2c(N)scc12 | 3.98 µM (active) and 7.94 µM (active)
10 | Nc1scc2c(CO)nn(-c3ccccc3)c(=O)c12 | 3.98 µM (active)
11 | COc1ccc(S(=O)(=O)Nc2cc(Sc3ncn[nH]3)c(O)c3ccccc23)cc1 | 2.82 µM (active)
12 | O=C(O)CC1S/C(=N/N=C/c2ccc(-c3ccc(Cl)cc3[N+](=O)[O-])o2)NC1=O (stereo not given) | 1.58 µM (active)
13 | COC(=O)CSc1nc2ccc(NC(=O)CSc3nnnn3Cc3ccccc3)cc2s1 | inactive
14 | Cn1ncc(Cl)c1C(=O)Nc1cccc(Cl)c1 | 44.7 µM (active)
15 | CN(C)c1ccc(-c2cc[nH]c(=O)c2N)cc1 | 1.58 µM (active)
16 | COc1ccc(NC(=O)C2CCN(S(=O)(=O)c3c(C)noc3/C=C/c3cccs3)CC2)cc1Cl | inactive
17 | N#Cc1cccc(NC(=O)c2ccc3c(c2)N(Cc2cccc(Cl)c2)C(=O)c2ccccc2S3(=O)=O)c1 | inactive
18 | Oc1ccccc1CNc1cccc2cccnc12 | 39.8 µM (active)
19 | COC(=O)c1c(N)sc2c1C(C(=O)OC)CC2 (stereo not given) | inactive
20 | Cn1cc(Cl)c(C(=O)Nc2cccc(Cl)c2Cl)n1 | inactive

Row | SMILES | Potency
21 | COC(=O)c1c(NC(=O)CCCOc2cccc(C)c2)sc2c1C(C(=O)OC)CC2 (stereo not given) | 1.78 µM (active)
22 | Cc1ccc(N(C)S(=O)(=O)c2nnc(NC(=O)C3CCCCC3)s2)cc1 | inactive
23 | Cc1ccc(NC(=O)N2CCN(c3ccccn3)CC2)cc1 | inactive
24 | COc1cc(/C=N/N=C2/NC(=O)C(CC(=O)O)S2)ccc1OCc1ccc(Cl)cc1 (stereo not given) | inactive
25 | CC(C)Cn1c(O)c(/C=C2\C=NN=C2c2ccccc2)sc1=S | inactive
26 | NC[C@H](O)c1ccc(O)c(O)c1 | 5.62 µM (active)
27 | COc1c(Cl)cccc1NC(=O)c1c(NC(=O)Cc2ccccc2)sc2c1CCCC2 | inactive
28 | CC1CCc2c(sc(NC(=O)Cc3ccccc3)c2C(=O)Nc2ccc(Cl)cc2)C1 (stereo not given) | inactive
29 | NC[C@@H](O)c1ccc(O)c(O)c1 | inactive
30 | CCOC(=O)c1c(N)sc2c1CN(C)CC2 | inactive
31 | COC(=O)C1CCc2sc(NC(=O)Cc3ccccc3)c(C(=O)Nc3ccc(Cl)cc3)c21 (stereo not given) | inactive
32 | COc1ccc2oc(-c3ccc(NC(=O)c4ccc(N5CCOCC5)c([N+](=O)[O-])c4)cc3)nc2c1 | inactive
33 | NC(=O)c1nn(-c2ccccc2)c(=O)c2c(N)scc12 | 4.47 µM (active)
34 | Nc1scc2c(C(=O)O)nn(-c3ccccc3)c(=O)c12 | 6.31 µM (active)
35 | CCOC(=O)c1nn(-c2ccc(Cl)cc2)c(=O)c2c(N)scc12 | 2.24 µM (active)
36 | O=C(Nc1ccccc1)Nc1ccccc1 | inactive
37 | O=C(Nc1nnc(S(=O)(=O)Nc2ccccc2)s1)C1CCCCC1 | inactive
38 | CCN(CC)C(=O)c1nn(-c2ccc(OC)cc2)c(=O)c2c(N)scc12 | 10 µM (active)
39 | CCn1c(CSc2nccn2C)nc2cc(C(=O)O)ccc21 | 39.8 µM (active)
40 | COc1ccc(NC(=O)Cn2cc(S(=O)(=O)N3CCN(c4ccccc4F)CC3)c3ccccc3c2=O)cc1Cl | inactive
